Test results as given in the supplement of paper PMC12340641.
Where a name gives a salt, the structure may show the parent alone.

What was measured:
[1] = target: IKZF1 (dCK*-IKZF1 fusion in HEK293FT) (UniProt Q13422); assay: inhibition of IKZF1 HTRF signal (DMSO = 0%, pomalidomide 10 uM = 100%); higher = lower IKZF1 protein level; details: compound concentration: 5 uM, overnight (~20 h)
Summary of the method: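 Values are percent inhibition of IKZF1 signal, normalised plate by plate against vehicle and a reference degrader. HEK293FT cells stably expressing an IKZF1 fusion were seeded at 2000 per well in 384-well plates and exposed to 5 μM compound in single wells overnight at 37 °C. After 30 min lysis at room temperature, lysates were incubated overnight with a commercial HTRF total-IKZF1 antibody kit, and the background-subtracted 665/620 nm time-resolved FRET ratio was read. On each plate, vehicle was set at 0% and the reference degrader at 100%.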

HEK293FT dCK*-only = assay: relative growth in counter assay (no AraC = 100%, AraC + DMSO = 0%); higher = more growth rescue independent of IKZF1; details: compound concentration: 5 uM; AraC concentration: 0.3 uM; overnight pretreatment + 4 days AraC
Summary of the method: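 This counter assay used HEK293FT cells expressing only an engineered kinase construct, seeded at 300 per well in 384-well plates. Compound was added at 5 μM 2 h after seeding, and after overnight at 37 °C the cells received a nucleoside suicide substrate at 0.3 μM plus medium for 4 days. On day 5, nuclei stained with Hoechst 33342 were counted by imaging, and relative growth was normalised per plate; wells without suicide substrate were set at 100% and wells with substrate plus vehicle at 0%.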

HEK293FT dCK*-IKZF1 = assay: relative growth recovery (pomalidomide 10 uM = 100%, DMSO = 0%); higher = more growth rescue (IKZF1 fusion degradation); details: compound concentration: 5 uM; AraC concentration: 0.3 uM; overnight pretreatment + 4 days AraC
Summary of the method: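 HEK293FT cells stably expressing an engineered deoxycytidine kinase–IKZF1 fusion were seeded at 300 per well in 384-well plates and given 5 μM compound 2 h later. After overnight incubation at 37 °C, a nucleoside suicide substrate at 0.3 μM was added with medium for 4 days, and on day 5 Hoechst 33342-stained nuclei were counted by whole-well imaging. Growth recovery was normalised per plate between a reference degrader and vehicle, set to 100% and 0% respectively, and the values are means of duplicates run on different days.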

Sequence of IKZF1 (dCK*-IKZF1 fusion in HEK293FT) (Q13422 whole entry, looked up, the tested form may be a part): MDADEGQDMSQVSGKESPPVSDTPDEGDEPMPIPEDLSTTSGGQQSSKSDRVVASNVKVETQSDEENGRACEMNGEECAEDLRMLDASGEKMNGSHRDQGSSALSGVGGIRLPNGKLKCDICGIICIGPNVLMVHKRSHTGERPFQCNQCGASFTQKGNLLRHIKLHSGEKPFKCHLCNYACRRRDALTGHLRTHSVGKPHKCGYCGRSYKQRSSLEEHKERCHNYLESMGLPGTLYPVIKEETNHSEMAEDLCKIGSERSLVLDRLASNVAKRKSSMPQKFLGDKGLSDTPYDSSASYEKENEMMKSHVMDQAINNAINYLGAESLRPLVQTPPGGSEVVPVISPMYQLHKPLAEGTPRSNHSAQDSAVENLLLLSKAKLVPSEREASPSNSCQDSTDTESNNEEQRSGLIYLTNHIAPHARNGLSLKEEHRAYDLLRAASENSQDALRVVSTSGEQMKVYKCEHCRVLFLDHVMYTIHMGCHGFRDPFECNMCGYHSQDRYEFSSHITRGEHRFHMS

SMILES | inhibition of IKZF1 HTRF signal [1] | relative growth in counter assay (HEK293FT dCK*-only) | relative growth recovery (HEK293FT dCK*-IKZF1)
COc1cc(CN(CCN)C(=O)c2cccs2)ccc1OCc1ccccc1 | -24.8% | 7.03% | 0.355%
Cc1cccc(Nc2nc(-c3ccncc3)cs2)c1 | -51.1% | -8.26% | -0.535%
CN(C)CCCN1c2ccccc2Sc2ccc(C(F)(F)F)cc21 | -28.3% | 6.11% | 1.67%
CN1CCN(c2ncc(-c3cc(Cl)cc(Cl)c3Cl)c(N)n2)CC1 [sipatrigine] | 11.5% | 5.22% | 2.4%
O=C(Nc1ccc(S(=O)(=O)Nc2nccs2)cc1)C(c1ccccc1)c1ccccc1 | -31.6% | -2.35% | -3.39%
COc1cc2c(cc1OC)[C@@H]1Cc3ccc(OC)c(OC)c3CN1CC2 [Rotundine] | 14.2% | -31.5% | -10.7%
CC(C)n1nc(-c2ccc3oc(N)nc3c2)c2c(N)ncnc21 | 83.3% | -33.3% | -12.4%
C=C1C(=O)O[C@@H]2C[C@@]3(C)CCC[C@H](C)C3=C[C@H]12 [alantolactone] | -31.2% | -28% | -7.37%
CC(=NNc1nnc2c(n1)[nH]c1c(C)cccc12)c1ccccn1 | 40.7% | -31.6% | -12.7%
O=C(Nc1ccc(S(=O)(=O)C(F)(F)F)cc1)C1=CCN(c2ncccc2C(F)(F)F)CC1 | -40.9% | 62.2% | 53.1%
O=C(OC)C1=C(C)NC(C)=C(C(OCCCN3CCC(C4=CC=CC=C4)(C5=CC=CC=C5)CC3)=O)[C@H]1[C@]2=CC=CC([N+]([O-])=O)=C2 [niguldipine-(S)-(+)] | -12% | -29.9% | -10.5%
CC(=O)[C@@]1(O)C=C(O[C@H]2C[C@H](N)[C@H](O)[C@H](C)O2)c2c(c(O)c3c(O)c4ccccc4c(O)c3c2O)C1 [Idarubicin HCl] | 87.1% | -34.3% | -13%
O=C1N(c2ccccc2)c2ccccc2C1(Cc1ccncc1)Cc1ccncc1 [linopirdine] | -39.8% | -2.22% | -3.48%
Cc1cccc(C)c1NC(=O)C(C)N (stereo not given) [Tocainide] | 20.5% | -12.9% | -3.04%
O=C(NCc1ccc(OC(F)(F)F)cc1)C1c2ccccc2C(=O)N1C1CCOCC1 (stereo not given) | -25.8% | -2.6% | -1.02%
